# Bioassay records as filed in PubChem.
# A selection: hits, their analogues and other compounds. The true share with any hit is near 2.4%.
# Pol eta inh-1: DNA polymerase eta (human) inhibition; Q9Y253; recombinant Pol eta, fluorescent DNA replication assay; Potency, µM (titrated, usually from 114 µM), inactives show at the top dose activity change, negative = inhibition, actives largely listed as inhibitors; 390,000 compounds, 1.2% hits; AID 588591; note: % is set by controls: 0 for no effect and ±100 for the full control effect
#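 Pol eta at 10 nM preincubated with compounds 15 min at room temperature; reaction started with fluorescent substrate (50 nM final) and read kinetically at 0 and 10 min.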
# WRN inhibitor: inhibitors of human WRN helicase; Q14191; WRN helicase unwinding, fluorescent forked duplex, kinetic; AID 651768; Potency, µM (titrated, usually from 114 µM), for the others: top-dose activity change, negative = inhibition, hits mostly inhibitors; 360,000 compounds, 0.46% hits; note: % is set by controls: 0 for no effect and ±100 for the full control effect; nearly all actives have a fitted effect of over 55% in size
# Target sequence (Q14191 whole entry, looked up): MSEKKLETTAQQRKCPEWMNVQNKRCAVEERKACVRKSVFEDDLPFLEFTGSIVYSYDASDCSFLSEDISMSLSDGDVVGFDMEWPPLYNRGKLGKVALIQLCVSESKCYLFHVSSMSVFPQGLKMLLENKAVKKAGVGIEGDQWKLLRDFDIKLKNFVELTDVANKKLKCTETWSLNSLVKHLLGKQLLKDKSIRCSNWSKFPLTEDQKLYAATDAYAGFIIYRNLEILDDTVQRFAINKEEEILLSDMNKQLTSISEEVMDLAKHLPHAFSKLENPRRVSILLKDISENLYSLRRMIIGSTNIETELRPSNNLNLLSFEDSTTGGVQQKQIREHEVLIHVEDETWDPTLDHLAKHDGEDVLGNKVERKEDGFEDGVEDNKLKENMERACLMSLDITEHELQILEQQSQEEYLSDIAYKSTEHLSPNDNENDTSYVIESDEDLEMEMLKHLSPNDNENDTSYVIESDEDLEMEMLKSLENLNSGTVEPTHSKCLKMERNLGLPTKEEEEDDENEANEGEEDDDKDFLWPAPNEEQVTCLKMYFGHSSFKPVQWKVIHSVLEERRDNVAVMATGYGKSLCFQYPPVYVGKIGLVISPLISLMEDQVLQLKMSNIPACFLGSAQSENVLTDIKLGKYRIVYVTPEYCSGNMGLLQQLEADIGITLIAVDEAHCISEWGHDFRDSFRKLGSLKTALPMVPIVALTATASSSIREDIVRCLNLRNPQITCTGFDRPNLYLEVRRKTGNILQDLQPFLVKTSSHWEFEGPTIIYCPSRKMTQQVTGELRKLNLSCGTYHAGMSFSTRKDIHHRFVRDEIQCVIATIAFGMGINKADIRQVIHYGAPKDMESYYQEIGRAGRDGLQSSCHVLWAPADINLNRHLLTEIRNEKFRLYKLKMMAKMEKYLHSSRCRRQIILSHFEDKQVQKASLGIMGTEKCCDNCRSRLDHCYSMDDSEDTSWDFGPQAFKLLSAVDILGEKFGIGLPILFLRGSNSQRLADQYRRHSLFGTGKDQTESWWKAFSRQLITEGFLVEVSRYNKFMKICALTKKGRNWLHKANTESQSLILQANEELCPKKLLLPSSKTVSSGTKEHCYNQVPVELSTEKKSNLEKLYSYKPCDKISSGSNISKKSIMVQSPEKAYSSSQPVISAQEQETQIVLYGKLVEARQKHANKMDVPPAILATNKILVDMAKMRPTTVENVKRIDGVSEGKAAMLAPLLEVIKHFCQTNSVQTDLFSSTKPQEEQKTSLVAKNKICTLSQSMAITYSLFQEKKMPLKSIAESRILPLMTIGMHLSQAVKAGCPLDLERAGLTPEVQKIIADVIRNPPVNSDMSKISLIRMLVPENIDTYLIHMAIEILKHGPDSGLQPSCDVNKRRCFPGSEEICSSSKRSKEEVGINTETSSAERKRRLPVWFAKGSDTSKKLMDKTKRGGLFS
#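 WRN at 20 nM final preincubated with compound 15 min at room temperature; reaction started with 100 nM fluorophore/quencher forked duplex oligonucleotide and 2 mM ATP final. Unwinding followed kinetically by red fluorescence (ex 525, em 598 nm).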
# POLB inh: inhibitors of human DNA polymerase beta. Pol beta primer extension/strand displacement, fluorescence kinetic. Potency, µM (top dose mostly 114 µM), without a hit: top-dose activity change, negative = inhibition, actives largely listed as inhibitors. 340,000 compounds, 1.3% hits. AID 485314; note: % is set by controls: 0 for no effect and ±100 for the full control effect
#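 Enzyme-only controls used 10 nM Pol beta; buffer lacking enzyme served as negative control. Compound preincubated 15 min, then 50 nM substrate added; 0 and 10 min reads at room temperature.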
# Pol iota inh: DNA polymerase iota (human) inhibition. 390,000 compounds, 1% hits. Pol iota fluorescent replication assay, 10 min. Q9UNA4. Potency, µM (top dose mostly 115 µM), inactives show at the top dose activity, negative = inhibition, usual class: inhibitors
#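 Pol iota at 10 nM preincubated 15 min with compounds at room temperature; reaction started with fluorescent substrate, 50 nM final. Fluorescence read kinetically at 0 and 10 min; buffer-only wells as negative control.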
# Pol kappa inh-1: inhibitors of human DNA polymerase kappa; purified Pol kappa, fluorescent DNA synthesis assay, 10 min; Potency, µM (titrated, usually from 107 µM), for inactives: top-dose activity, negative = inhibition, hits mostly inhibitors; AID 588579; Q9UBT6; 400,000 compounds, 0.53% hits; note: % is set by controls: 0 for no effect and ±100 for the full control effect
#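 Inhibition of 10 nM Pol kappa is measured by a fluorescent read-out at 0 and 10 min following addition of 50 nM substrate (final), with a 15-min room-temperature compound preincubation.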
# FEN1 inh: human FEN1 inhibition. P39748. Recombinant FEN1 flap cleavage, fluorescence, 15 min. Potency, µM (top dose mostly 114 µM), without a hit: at the top dose activity change, negative = inhibition, actives largely listed as inhibitors. 390,000 compounds, 0.35% hits. AID 588795; note: % is set by controls: 0 for no effect and ±100 for the full control effect; nearly all actives have a fitted effect of over 65% in size
#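 Quantitative HTS format: each compound was titrated, incubated with 10 nM nuclease for 15 min at room temperature, then challenged with flap substrate at 50 nM final. Signal change over 15 min gave concentration–effect curves.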
# Pol kappa inh-2: confirmation of human DNA polymerase kappa inhibitors. 920 compounds, 76% hits. Potency, µM, usual class: inhibitors. shares compounds with Pol eta inh-1. AID 720501. purified Pol-kappa, fluorescent strand-displacement substrate
# Pol eta inh-2: Pol eta (human) inhibition, cherry-pick confirmation; Pol eta primer extension, TAMRA/BHQ fluorescence, 10 min; 2,600 compounds, 64% hits; Potency, µM, most hits filed as inhibitors; AID 720502; shares compounds with Pol eta inh-1
# Starred values were filed as active, the others as inactive; ? = inconclusive; . = not tested or not shown; [ ] = another dose, or the depositor's remark. Calls come from the whole dose curve; as a rule, active = well fitted curve in the direction sought with a large enough effect; inconclusive = small, poorly fitted or top-dose-only effect, or another doubt; inactive = no such curve, though single readings can be large; an effect the other way counts as inactive or inconclusive. Potency is the fitted concentration of half-maximal effect.
SMILES,Pol eta inh-1,WRN inhibitor,POLB inh,Pol iota inh,Pol kappa inh-1,FEN1 inh,Pol eta inh-2,others
O=C(NCCc1ccccc1)c1ccc2c(c1)N(Cc1ccccc1)C(=O)c1ccccc1S2=O (centres undefined),-17.2%,.,16.9%,-13.5%,-6.7%,-22.5%,.,
CC1(CC(=O)N/N=C/c2cc([N+](=O)[O-])c(O)cc2O)OCCO1,22.4µM*,?,4.47µM*,?,?,-31.6%,?,
O=C(O)c1ccc(N/N=C/c2cc3ccccc3nc2Cl)cc1,44.7µM*,-10.3%[11.6 µM],-28.2%,10.2%,-24.5%,?,?,
CCN(CC)Cc1cc(O)c(CN(CC)CC)cc1O,50.1µM*,50.1µM*,3.55µM*,?,8.91µM*,?,?,
COc1ccc2c(c1OC)C(=O)OC2c1ccc(O)cc1 (centres undefined),.,.,.,1.0%,10.2%,-2.2%,.,
Cc1ccccc1NC(=O)CN1CCOCC1,3.6%,8.1%,21.8%,115.2%,8.2%,3.5%,.,
Cc1ccc(C(=O)N/N=C\c2ccc(-c3ccc(Cl)cc3)o2)cn1,-14.3%,-11.8%,1.8%,16.3%,-8.1%,-9.6%,.,
O=C(CCN1C(=O)/C(=C/c2cccs2)SC1=S)Nc1ccc(C(=O)O)cc1,44.7µM*,-3.4%[11.6 µM],31.6µM*,?,-4.2%,?,.,Pol kappa inh-2=75.2*
CCOC(=O)/C(=C\c1ccc(N2CCC(c3ccccc3)=N2)cc1)C(C)=O,?,?,.,-11.3%,-5.3%,-6.7%,?,
Nc1c(C=C2C=CC(=O)C=C2)c(=O)nc2sc(CC(=O)N3CCCCC3)nn12,39.8µM*,-8.5%,-19.5%,?,-23.9%,-26.4%,75.7*,
Cc1ccc(NC(=O)Nc2cnccn2)cc1,0.0%,-3.0%,52.7%,-20.1%,-4.3%,-14.2%,.,
Cc1cc(/C=c2\sc3nc4ccccc4n3c2=O)c(C)n1-c1ccc(C(=O)O)cc1,22.4µM*,?,22.4µM*,44.7µM*,-38.0%,-13.0%,?,
Cc1ccc(NC(=O)Cn2c(C)cc(C)c(C#N)c2=O)cc1,-0.2%,.,3.6%,-10.5%,-3.4%[60.1 µM],23.2%,.,
COC(=O)/C=C1\SC(=NC(=O)c2ccc(-c3ccccc3)cc2)NC1=O,50.1µM*,-5.1%[11.6 µM],.,?,-33.3%,-13.3%,?,
C#Cc1ccc([C@@H]2C=C(C(=O)O)O[C@H](OCC)[C@H]2CCCO)cc1,7.94µM*,-35.5%[57.1 µM],.,?,50.1µM*,-7.7%,30.1*,Pol kappa inh-2=4.74*
O=C(Nc1ccc(N2CCOCC2)cc1)c1ccc2nc(-c3ccco3)c(-c3ccco3)nc2c1,-14.3%,-9.0%,0.1%,-5.3%,-25.2%,10.7%,.,
NC(=O)c1c(NC(=O)C2c3ccccc3Oc3ccccc32)sc2c1CCCCC2,35.5µM*,-12.0%[11.6 µM],44.7µM*,?,-28.3%,2.4%,?,
O=C(c1cc(C(F)(F)F)cc(C(F)(F)F)c1)N1CCC2(CC1)CN(c1ccccc1)C2,.,.,.,.,-14.3%[60.1 µM],.,.,
CN(C)C1C(=O)C(C(N)=O)=C(O)[C@@]2(O)C(=O)C3=C(O)c4c(O)ccc(Cl)c4C(O)[C@H]3C[C@@H]12 (some centres undefined),.,.,.,.,-13.9%[60.1 µM],.,.,
CCOC(=O)C1CCN(c2ncnc3c2cnn3-c2ccccc2)CC1,-19.6%,3.8%,-27.2%,-4.1%[58.9 µM],2.2%,-1.5%,.,
CCN1CCc2c(sc(-n3cccc3)c2C(C)NC(=O)Nc2cc(Cl)c(OC)cc2OC)C1 (centres undefined),-3.8%,.,2.1%,-4.4%,-10.7%,-1.8%,.,
CCn1c2ccccc2c2cc(/C=N/n3cn[nH]c3=S)ccc21,-0.7%,-5.3%,18.5%,-3.2%,-12.6%,?,.,
Cc1ccc2nc(SCC(=O)NCc3ccccc3Cl)nc(=O)n2c1,-18.0%,0.6%,.,6.5%,-15.6%,6.3%,.,
CCSc1nc(O)cc(=O)[nH]1,?,0.3%,46.8%,-25.8%,-4.2%,18.4%,.,
CCc1ccc(OCC(O)CN2CCC(CN3C(=O)c4cccc5cccc(c45)C3=O)CC2)cc1 (centres undefined),-13.7%,-2.4%,18.6%,5.4%,-12.2%,17.4%,.,
SMILES,Pol eta inh-1,WRN inhibitor,POLB inh,Pol iota inh,Pol kappa inh-1,FEN1 inh,Pol eta inh-2,others
O=C(c1c(O)c2ccc(Cl)cc2[nH]c1=O)C1CC1,.,.,.,.,-2.6%[19.4 µM],.,.,
Cc1c(Cl)cnc(NC(=O)COC(=O)c2ccncc2)c1Cl,25.1µM*,?,.,50.1µM*,-24.4%,-1.8%,.,Pol kappa inh-2=?
COc1ccc(CCn2c(C)ccc2C)cc1OC,.,.,-1.1%,.,.,.,.,
CC(Nc1nc(-c2ccc(F)cc2)cs1)c1nc2cc(Cl)c(Cl)cc2n1CCCO (centres undefined),-0.3%,-9.5%,.,?,2.8%,-4.8%,.,
O=S(=O)(c1ccc(F)cc1)N1CCN(c2nc(-c3ccccc3)nc3cc(Cl)ccc23)CC1,.,.,.,-14.6%,-8.6%,14.6%,.,
Cc1ccc(-c2nnn3c2nc(NCC(C)c2ccccc2)c2ccccc23)cc1 (centres undefined),-26.2%,.,3.9%,26.5%,-14.1%,0.4%,.,
Cc1cc(NS(=O)(=O)c2ccc(NC(=O)c3cc4c(=O)n5ccccc5nc4s3)cc2)nc(C)n1,20µM*,?,?,50.1µM*,89.1µM*,-25.6%,60.1*,
CCOc1ccc(C(=O)NCc2ccc3c(c2)CCN3C(=O)c2ccc(C)cc2)cc1OCC,-12.2%,.,7.9%,-8.6%,-5.5%[60.1 µM],-14.2%,.,
COCCN(C(=O)COC(=O)c1cc2c(s1)CCCC2)c1c(N)n(Cc2ccccc2)c(=O)[nH]c1=O,44.7µM*,-15.6%[11.6 µM],.,50.1µM*,?,-0.2%,?,
O=C(CSc1nc2ccccc2c(=O)n1Cc1ccco1)NCc1ccco1,79.4µM*,-32.8%[57.1 µM],?,31.6µM*,?,5.5%,?,
CCCN(CCC)S(=O)(=O)c1ccc(NC(=O)Cc2cccs2)cc1,?,-20.0%[57.1 µM],?,?,-35.9%,-20.0%,75.7*,
